Source: PubChem
A selection: hits, their analogues and other compounds. The true share with any hit is near 0.93%.
HIV TAR-Tat – HIV-1 TAR-Tat binding disruption; HIV-1 TAR RNA, Tat peptide displacement FRET; stronger effect = higher value; z-score (concentration not given with the values); actives 0.6% (n = 100,000); AID 1259389; active = z-score of 3 or more in at least 2 runs
CDC25B-CDK2 inh – human CDC25B-CDK2/CyclinA binding inhibition. P30305+P24941. HTRF CDC25B-CDK2/CyclinA binding, anti-His/anti-Flag; stronger effect = higher value. z-score (no concentration beside the values). actives 0.72% (n = 94,000); in the data active = z-score above about 3.2
Of the large screens only hits and unclear results are named; the others gave an inactive call.

O=S(=O)(c1ccc(-n2cnnn2)cc1)N1CCN(c2ccccn2)CC1	none
Cc1sc2ncnc(NCc3ccc4c(c3)OCO4)c2c1C	none
Cc1nnc2c(Nc3ccc(N(C)C)cc3)nc3ccccc3n12	none
CSc1ccccc1C(=O)c1ccccc1C(=O)O	none (no result: HIV TAR-Tat)
COc1ccc(N2CSC3=C(C#N)C(c4ccc(O)c(OC)c4)CC(=O)N3C2)c(OC)c1 (stereo not given)	CDC25B-CDK2 inh 3.5
CSc1nc2c(c(Nc3ccc(O)c(C(=O)O)c3)n1)CCC2	HIV TAR-Tat 17.9
C=CCOc1c(Cl)cc(CNc2ccc3[nH]c(=O)[nH]c3c2)cc1OC	none
Cc1ccc(-c2cc3c4c(C)n(C)c(C)c4c(C)nn3c2)o1	HIV TAR-Tat 35.6, CDC25B-CDK2 inh 15.8
CCOC(=O)C1CCN(c2ncnc3sc(C(=O)O)c(C)c23)CC1	HIV TAR-Tat 15.9 (no result: CDC25B-CDK2 inh)
O=C(O)/C=C\C(=O)NCc1csc2ccccc12	none (no result: HIV TAR-Tat)
COc1cc(CNCCSc2nnnn2C)cc(Br)c1OCc1ccc(F)cc1	none
CCCOc1ccccc1NS(=O)(=O)C1CCS(=O)(=O)C1 (stereo not given)	none
c1ccc(CN2CCn3c(nc4ccccc43)C2)cc1	none
Cc1cccc(-c2nc3sc(C)cc3c(=O)o2)c1	CDC25B-CDK2 inh 7.6
COc1ccc(OC)c(S(=O)(=O)Nc2cc(N3CCCS3(=O)=O)ccc2OC)c1	none (no result: CDC25B-CDK2 inh)
O=C(NCc1n[nH]c(=O)c2ccccc12)C1CCCCC1	none (no result: CDC25B-CDK2 inh)
COCC1=CC2CC(C1)C[B-]1(C2)Oc2cccc3ccc[n+]1c23 (stereo not given)	CDC25B-CDK2 inh 5.18 (no result: HIV TAR-Tat)
CN(Cc1ccccc1)c1nnc(NC(=O)Nc2ccc3c(c2)OCCO3)s1	none
O=C(O)c1ccccc1-c1c2ccc3cc(O)ccc3c2oc2c1ccc1cc(=O)ccc12	HIV TAR-Tat 25
CCCC(O)c1nc2ccccc2n1CCCOc1ccccc1Cl (stereo not given)	none
CCOc1cc(CNc2ccc3[nH]c(=O)[nH]c3c2)cc(Cl)c1OCC	CDC25B-CDK2 inh 7.7
CN1C(=O)C(CC(=O)NC2CCCCC2)Sc2ccc(S(=O)(=O)N(C)C)cc21 (stereo not given)	none (no result: CDC25B-CDK2 inh)
CC1(C)CC(=O)c2cc(C(=O)Nc3ccc(F)cc3)c(=O)[nH]c2C1	none
N#CC1=C2SCN(Cc3ccco3)CN2C(=O)CC1c1ccc(OCc2ccc(Cl)cc2)cc1 (stereo not given)	none
CCOc1c(Cl)cc(CNc2ncn[nH]2)cc1OC	none
CSc1ccc(C2C3=C(Nc4c2c(=O)[nH]c(=O)n4C)c2ccccc2C3=O)cc1 (stereo not given)	HIV TAR-Tat 7.42
CC(C)Cn1cc(NC(=O)Nc2cc(F)ccc2F)c2ccccc2c1=O	none (no result: CDC25B-CDK2 inh)
CC1CCCCC1NS(=O)(=O)c1ccc2oc(=O)c3ncn(C)c3c2c1 (stereo not given)	none (no result: CDC25B-CDK2 inh)
COc1cc(C2C(=O)N(C3CCCCC3)CC(=O)N2Cc2ccco2)ccc1OC(C)C (stereo not given)	none (no result: HIV TAR-Tat)
CC(C)Cc1nnc2sc(NC(=O)c3ccco3)nn12	HIV TAR-Tat 11
O=C(NCC1COc2ccccc2O1)Nc1ccc(Cl)cc1 (stereo not given)	none (no result: HIV TAR-Tat)
COc1ccccc1-c1cc(C(=O)O)c2ccccc2n1	none
CC1CCCCN1C(=O)c1nn(C)c2c1COc1ccccc1-2 (stereo not given)	none
COc1cc2c(NC3CCN(C(C)C)CC3)nc(C3CCCCC3)nc2cc1OCCCN1CCCC1	none (no result: CDC25B-CDK2 inh)
O=C(Cn1nc2c(cc1=O)CCCC2)Nc1ccc2c(c1)OCO2	HIV TAR-Tat 6.2 (no result: CDC25B-CDK2 inh)
O=C(CSc1nc2c(c(=O)[nH]1)CCCC2)Nc1ccccc1Cl	none
O=C(O)CCC(=O)NCC(=O)c1ccc(F)cc1	none (no result: HIV TAR-Tat)
Cc1nc([N+](=O)[O-])cn1CC(=O)O	none (no result: CDC25B-CDK2 inh)
O=c1cc(-c2ccncc2)[nH]c2nc3ccccc3n12	none
O=C(O)c1cccc(NS(=O)(=O)c2cccc(S(=O)(=O)c3ccc(Br)cc3)c2)c1	none (no result: HIV TAR-Tat)
COc1ccc(NC(=O)CN2N=NC3C(=O)N(c4ccc(Cl)cc4)C(=O)C32)cc1OC (stereo not given)	none (no result: CDC25B-CDK2 inh)
Cc1ccc(/C(O)=C2/C(=O)C(=O)N(CC(C)O)C2c2cccc(F)c2)cc1 (stereo not given)	none
Cc1nnc2c(Nc3ccc(O)cc3)nc3ccccc3n12	HIV TAR-Tat 7.22
COc1ccc(Nc2ncnc3c2cnn3C)cc1Cl	none (no result: CDC25B-CDK2 inh)
Nc1cccc(N2CCn3c(nc4cc(Cl)ccc43)C2)c1	none
CC(=O)Oc1ccc(C2Nc3ccc(C)cc3C3C=CCC32)c(OC(C)=O)c1 (stereo not given)	none
CCOc1ccc(-c2cn(-c3ccc(C)cc3)c(SCC(=O)NCC3CCCO3)n2)cc1 (stereo not given)	none (no result: HIV TAR-Tat)
N#CC1=C2SCN(C3CCCCC3)CN2C(=O)CC1c1cccc2ccccc12 (stereo not given)	CDC25B-CDK2 inh 4.2
CCN(Cc1cc(=O)n2nc(C3CC3)sc2n1)c1cccc(C)c1	none (no result: CDC25B-CDK2 inh)
CCc1cc2c3c([nH]c2cc1S(=O)(=O)Nc1ccc(F)cc1F)CCCC3=O	none (no result: CDC25B-CDK2 inh)
NNC(=O)c1csc(-c2cccc(-n3cccc3)c2)n1	CDC25B-CDK2 inh 16.9 (no result: HIV TAR-Tat)
COCCCNc1c(-c2ccc(C)cc2)nc2sc3cc(C)ccc3n12	none (no result: CDC25B-CDK2 inh)
CCOCCCNc1cc(N2CCN(c3ccccc3)CC2)c2noc3c2c1C(=O)c1ccccc1-3	none
Cc1cc(O)c(C=O)c2c1C(=O)Oc1c(C)c(O)c3c(c1O2)C(O)OC3=O (stereo not given)	HIV TAR-Tat 4 (no result: CDC25B-CDK2 inh)
COc1cc2c(NC3CCN(C)CC3)cc(N3CCCCN(C)CC3)cc2cc1OCCOCCN(C)C	HIV TAR-Tat 8.3 (no result: CDC25B-CDK2 inh)
O=S(=O)(c1ccccc1)c1cnc2ccc(F)cc2c1N1CCCCC1	none
O=c1cc(-c2ccccc2)oc2c(O)c(O)ccc12	HIV TAR-Tat 19
O=C(CCc1nc(-c2ccco2)no1)Nc1ccncc1	none
CCOc1ccc(C2CC(=O)N3CN(C4CCCC4)CSC3=C2C#N)cc1 (stereo not given)	none
O=C(CSc1nc2c(c(=O)[nH]1)CCCC2)Nc1ccccc1F	HIV TAR-Tat 15
CC1(C)CC(=O)C2=C(C1)OC(N)=C(C#N)C2c1ccccc1C(F)(F)F (stereo not given)	none (no result: HIV TAR-Tat)
Clc1cc2c(c3ncccc13)OCN(CCc1ccccc1)C2	none (no result: HIV TAR-Tat)
COc1ccc(C2Nc3ccccc3S(=O)(=O)N2Cc2ccccc2)c(OC)c1 (stereo not given)	none (no result: HIV TAR-Tat)
CCC(=O)OCCNc1cc(N2CCCC2)c2noc3c2c1C(=O)c1ccccc1-3	none
COc1cc2c(NC3CCN(C)CC3)nc(N3CCCN(C)CC3)nc2cc1OCCCN(C)C	HIV TAR-Tat 12 (no result: CDC25B-CDK2 inh)
Cc1c(C(=O)O)sc2ncnc(NCc3ccc4c(c3)OCO4)c12	HIV TAR-Tat 5 (no result: CDC25B-CDK2 inh)
CCCN1C(=O)C(CC(C)=O)(OC(C)=O)c2ccccc21 (stereo not given)	none (no result: HIV TAR-Tat)
CC(=C/C(=O)O)/C(=C\c1cccnc1)C(=O)O	none (no result: HIV TAR-Tat)
N/C(=N\OC(=O)Nc1cccc(Cl)c1)c1ccno1	none (no result: HIV TAR-Tat)
Cc1ccccc1CSc1nc2cccnc2n1Cc1ccc(C(=O)O)cc1	none
N=C1C(c2nc3ccccc3[nH]2)=C(O)CN1c1ccc(F)cc1	none
O=C(CCCc1nc(-c2ccco2)no1)Nc1nccs1	none
N#CC1=C2SCN(C3CCCC3)CN2C(=O)CC1c1ccc(F)cc1 (stereo not given)	CDC25B-CDK2 inh 4
Cc1ccc(-n2cc3c(=O)[nH]cnc3n2)cc1	none
